Results on three compounds are retold here after PubChem BioAssay (NCATS).

Molecules are shown by their SMILES. Values joined by “and” are separate entries in the source; they are usually repeats but may differ in a detail not shown here. Equal values may be shown once. Inconclusive results are not listed. More than one record can exist for a structure, and the calls need not agree. Active and inactive are the calls of the source. Unless noted, calls follow the shape of the dose curve; as a rule, active = well fitted curve in the direction sought with a large enough effect; inconclusive = small, poorly fitted or top-dose-only effect, or another doubt; inactive = no such curve, though single readings can be large; an effect the other way counts as inactive or inconclusive.

A short description of experiment [1]: AP1 Signaling Pathway (AID 357; active = well fitted curve in either direction with a large enough effect, not every such curve was filed as active;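 also: ME-180 reporter cells stimulated with EGF at its EC50 level; % is scaled to controls: 0 for no effect and ±100 for the full control effect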). Particulars: ME-180 AP-1-bla reporter, EGF-induced, beta-lactamase ratio, 5 h. In short, it runs like this:
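A ratiometric CCF4 readout (405 nm excitation; 460 and 530 nm emission) quantified AP-1-driven beta-lactamase in ME-180 cells after 5 h with compound and EC50 EGF; AC50 values were derived for activators and inhibitors.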

Experiment [2] can be described thus: NFAT Signaling Pathway (AID 444; active = well fitted curve in either direction with a large enough effect, not every such curve was filed as active;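 also: carbachol stimulus at about its EC50 of 1 µM final; % is scaled to controls: 0 for no effect and ±100 for the full control effect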). The note with it: Jurkat NFAT-bla M1, carbachol, beta-lactamase ratio, 5 h. The gist of the method:
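Jurkat cells with NFAT-driven β-lactamase reporter and co-expressed M1 receptor, stimulated with carbachol (final 1 uM, ~EC50), compound titration, 5 h at 37 °C. CCF4 loaded 1 h at RT; 460/530 nm ratio gave %activity and AC50.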

Experiment [3] is described as follows: Stat Signaling Pathway (AID 446; active = well fitted curve in either direction with a large enough effect, not every such curve was filed as active;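 also: ME-180 cervical cancer cells given 40 pM IL-6 alongside compound; SIE-controlled beta-lactamase reporter measured as 460/530 nm FRET emission ratio; % is scaled to controls: 0 for no effect and ±100 for the full control effect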). Particulars: ME-180 SIE beta-lactamase reporter, IL-6 stimulated, 5 h. The gist of the method: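 Screening format detects activators and inhibitors alike: ME-180 SIE-bla cells stimulated at 40 pM IL-6 for 5 hrs with compound, then dual-emission beta-lactamase read at 405 nm excitation.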
Experiment [4] deals with Glucocorticoid receptor (Homo sapiens) (UniProt P04150). The experiment in a line: GR-GFP Redistribution (AID 450;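 active = compounds whose dose series gives a full or clear partial fitted curve of increased nuclear translocation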; also: potency is read from the fitted curve at half-maximal effect). Particulars: U2OS GR-GFP nuclear translocation, laser cytometry, 2 h.
Experiment [5] shares this target. Nature of the experiment: GR-EFC Redistribution (AID 451; calls by dose curve; also: potency is read from the fitted curve at half-maximal effect). Particulars: CHO-K1 GR-EFC translocation, beta-gal luminescence, 2 h. In short, it runs like this:
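CHO-K1 cells expressing nuclear EA and GR-ED fragments of b-gal; compounds titrated up to 46 uM final, 2 h at 37 C. GR nuclear translocation read as complemented b-gal luminescence after 1 h RT detection.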

Experiment [6] has as its target Mitogen-activated protein kinase 10 (Mus musculus) (UniProt Q61831). The experiment in a line: JNK3 AlphaScreen Assay (AID 530; active = well fitted curve in either direction with a large enough effect, not every such curve was filed as active;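 also: kinase came from lysate of stimulated human HepG2 cells; signal reports phosphorylation of biotinylated GST-cJun 1-79 at Ser73 with 10 µM ATP; % is scaled to controls: 0 for no effect and ±100 for the full control effect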). The note with it: JNK3 lysate, c-Jun phosphorylation; series mostly up to 57.1 µM. In short, it runs like this:
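Pre-activated (IL-1β/TNFα) JNK3 in HepG2 lysates phosphorylates biotin-GST-cJun(1-79), 10 uM ATP; anti-phospho-cJun(Ser73) AlphaScreen read at room temperature, pH 7.6 Tris buffer. Compounds pre-incubated 15 min as titrations.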

The target of experiment [7] is 3',5'-cyclic-AMP phosphodiesterase 4B (Homo sapiens) (UniProt Q07343). The experiment in a line: qHTS Assay for Inhibitors of PDE-IV (AID 607; active = well fitted activation curve with a large enough effect in the main read-out, with a control signal flat, not every such curve was filed as active; also: % of control where 0% means no effect). The note with it: HEK293 ACTOne CNG channel cells, membrane potential fluorescence; series mostly up to 22.9 µM. The gist of the method:
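The readout is membrane depolarisation from a cAMP-sensing CNG channel, detected with a potential dye at ex 535/em 590. Cells were HEK293-derived (endogenous PDE-IV) at 1000 cells/well, titrated up to 22.9 uM final.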
(In general: Quantitative high-throughput screening tests each substance at several concentrations.)

In experiment [8] the target is Cytochrome P450 2C9 (Homo sapiens) (UniProt P11712). Nature of the experiment: qHTS Assay for Inhibitors and Substrates of Cytochrome P450 2C9 (AID 883). Also: % is scaled to controls: 0 for no effect and ±100 for the full control effect; nearly all actives have a fitted effect of over 60% in size. The note with it: recombinant CYP2C9, luciferin-H luminescence, 60 min; series mostly up to 57.1 µM. The gist of the method: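 10nM CYP2C9 + 100uM Luciferin-H (=KM), 25mM KPO4; cpd 10 min 37C; NADPH regen, 60 min 37C; stop/detect with P450 Glo-Buffer 20 min; luminescence. Norm. to 57uM sulphaphenazole as full inhibition.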

Experiment [9] addresses Cytochrome P450 2D6 (Homo sapiens) (UniProt P10635). The experiment in a line: qHTS Assay for Inhibitors and Substrates of Cytochrome P450 2D6 (AID 891).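 Also: luciferin methyl ether substrate demethylated by CYP2D6 with NADPH regeneration; % is scaled to controls: 0 for no effect and ±100 for the full control effect; nearly all actives have a fitted effect of over 60% in size.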 Particulars: recombinant CYP2D6, luciferin-ME EGE luminescence; series mostly up to 57.1 µM. In short, it runs like this:
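Human CYP2D6 (5 nM) with 30 uM Luciferin-ME EGE (at Km) in 100 mM KPO4, compound preincubated 10 min, then NADPH regeneration system for 60 min at room temperature. Luciferin read by luminescence; normalized to 1.43 uM quinidine.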

A short description of experiment [10]: qHTS Assay for Identification of Small Molecule Agonists for Thrombopoietin (TPO) Signaling Pathway (AID 917). Also: % is scaled to controls: 0 for no effect and ±100 for the full control effect. The note with it: TPO signaling pathway reporter cells, agonist qHTS, stimulated with TPO at its EC50; series mostly up to 38.5 µM. The gist of the method: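 Luminescence from a Glycoprotein IIb promoter–driven luciferase reporter served as read-out in murine Ba/F3 cells carrying the human TPO receptor. Cells, deprived of IL-3 overnight, received compounds with 26 pM TPO and were incubated 24 hrs at 37 C.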

For experiment [11], the target named is Pyruvate kinase (Leishmania mexicana) (UniProt Q27686). The experiment in a line: qHTS Validation Assay for Inhibitors of Leishmania Mexicana Pyruvate Kinase (AID 945).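 Also: 0% = DMSO only neutral control wells.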 The note with it: purified L. mexicana pyruvate kinase, enzyme activity, E451W mutant enzyme; series mostly up to 57.5 µM. The gist of the method: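 Read-out: luminescence from PKLight stop/detection reagent, data normalized to DMSO. Reaction: 0.2 nM E451W LmPYK, 0.5 mM PEP, 0.1 mM ADP, pH 7.2, 1 h room temperature.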

Experiment [12] deals with Pyruvate kinase PKM (Homo sapiens) (UniProt P14618). Nature of the experiment: qHTS Assay for Activators of Human Muscle Pyruvate Kinase (AID 954; active = well fitted curve in the direction sought with a large enough effect, not every such curve was filed as active;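 also: 0% = uninhibited enzyme and -100% = no enzyme or full thiadiazolimine inhibition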). The note with it: purified human muscle pyruvate kinase, luciferase-coupled luminescence, 1 h; series mostly up to 57.5 µM. The gist of the method: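 Reaction: 0.1 nM purified PKM2 with 0.5 mM phosphoenolpyruvate and 0.1 mM ADP, room temperature, 1 h. Readout: luciferase-based ATP luminescence after stop reagent. Activators judged against a 0.3 nM enzyme column.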

Experiment [13] deals with alpha-glucosidase (Oryza sativa, rice) (UniProt Q653V4). The experiment in a line: Counterscreen for Glucocerebrosidase Inhibitors: qHTS Assay for Rice alpha-Glucosidase at pH 5.0 (AID 997).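 Also: 0% = full activity with enzyme and -100% = basal without enzyme.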 The note with it: rice alpha-glucosidase enzyme activity; series mostly up to 76.9 µM. The gist of the method: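 Rice alpha-glucosidase (4 nM final) with 400 uM 4-methylumbelliferyl-alpha-D-glucopyranoside in citrate buffer pH 5.0, 20 min at room temperature, stopped at pH 10; fluorescence 365/440 nm, compounds 0.7 nM–77 uM, AC50 from Hill fits.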
(A counterscreen serves to expose hits that act by an unwanted route or on another target.)

Experiment [14] is described as follows: qHTS Assay for Lipid Storage Modulators (AID 1519; calls by dose curve). The note with it: Drosophila S3 cells, BODIPY lipid droplet/cell ratio, laser cytometry, cells loaded with oleic acid. The gist of the method:
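Cells seeded at 5,000 per well were treated with compounds over a concentration series and loaded with oleic acid (400 uM, as added). Lipid droplet fluorescence (488 nm excitation, 500-530 nm channel) was read by laser-scanning cytometry and normalized to 20 uM Triacsin C.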

Experiment [15] concerns the target Ubiquitin carboxyl-terminal hydrolase 1 (Homo sapiens) (UniProt O94782). Nature of the experiment: Inhibitors of USP1/UAF1: Pilot qHTS (AID 504865).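 Also: rhodamine fluorescence freed from ubiquitin-rhodamine substrate followed over time; top concentration of the series differs between compounds; % is scaled to controls: 0 for no effect and ±100 for the full control effect; nearly all actives have a fitted effect of over 35% in size.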 The note with it: purified USP1/UAF1, Ub-rhodamine cleavage fluorescence; series mostly up to 114 µM. In short, it runs like this: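 In 50mM HEPES pH 7.8 containing 0.5mM EDTA, 1mM TCEP, 0.1 mg/ml BSA and 0.01% Tween-20, 1nM USP1/UAF1 is exposed to compound for 15 min, then Ub-Rho (150nM final) is added and fluorescence is read over time.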

Experiment [16] has as its target DNA dC->dU-editing enzyme APOBEC-3G (Homo sapiens) (UniProt Q9HC16). Nature of the experiment: qHTS for inhibitors of Vif-A3G interactions: Validation (AID 588379). Also: 0% is about no effect. The note with it: Vif-A3G protein interaction assay; series mostly up to 46.1 µM. The gist of the method:
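HeLa cells stably expressing Vif and A3G-eYFP, 700 cells/well, incubated overnight at 37 deg C, then exposed to compound overnight at 37 deg C. Inhibition of Vif-mediated degradation read as increased yellow fluorescence (Ex 488/Em 500-530) by laser-scanning cytometry.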

Experiment [17] relates to Zika virus NS2B-NS3 protease. Nature of the experiment: Primary screen GU AMC qHTS for Zika virus inhibitors (AID 1347154).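 Also: 0% = no-inhibitor control and -100% = no-enzyme control; nearly all actives have a fitted effect of over 70% in size.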 The note with it: Zika NS2B-NS3 unlinked protease, AMC fluorogenic substrate; series mostly up to 54.1 µM. The gist of the method:
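Unlinked Zika NS2B hydrophilic domain–NS3 protease complex at 25 nM in 10 mM Tris-HCl pH 8.0, 0.01% Tween 20, with an AMC peptide substrate. Fluorescence change (340/450 nm) over 15 min at room temperature, normalized to controls, fitted to 4-parameter Hill.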

Experiment [18] is described as follows: Primary qHTS for small molecule stabilizers of the endoplasmic reticulum resident proteome: Secreted ER Calcium Modulated Protein (SERCaMP) assay (AID 1508630). Also: % is scaled to controls: 0 for no effect and ±100 for the full control effect. The note with it: SH-SY5Y GLuc-SERCaMP (Gaussia luciferase released on ER calcium loss) secretion, thapsigargin, luminescence; series mostly up to 38.4 µM. The gist of the method:
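GLuc-SERCaMP-expressing SH-SY5Y cells, pretreated 16 h with compound, are challenged with thapsigargin to empty ER calcium stores; after 4 h, coelenterazine is added directly to the medium and luminescence is imaged.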

The target in experiment [19] is Cytochrome P450 1A2 (Homo sapiens) (UniProt P05177). The experiment in a line: p450-cyp1a2 (AID 410; calls by dose curve; also: potency is read from the fitted curve at half-maximal effect;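 as to activity change, negative = inhibition: -100% = full effect of reference inhibitor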). The note with it: recombinant CYP1A2, luciferin-ME demethylation, luminescence; series mostly up to 57 µM. The gist of the method: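 Luminescent readout of luciferin formed from Luciferin-ME by human CYP1A2; data normalized against complete inhibition by 57 uM furafylline. Enzyme 20nM, substrate 100uM at Km, 100mM KPO4 buffer, 60 min reaction at room temperature.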

Experiment [20] concerns the target Cytochrome P450 3A4 (Homo sapiens) (UniProt P08684). The experiment in a line: qHTS Assay for Activators of Cytochrome P450 3A4 (AID 885). Also: nearly all actives have a fitted effect of over 65% in size. Particulars: recombinant CYP3A4, Luciferin-PPXE luminescence, 60 min; series mostly up to 57.1 µM. The gist of the method: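 Steps: enzyme/substrate mix dispensed; compound added, 10 min RT; NADPH regeneration solution added, 60 min RT; luciferin detection buffer stops reaction; 20 min later luminescence measured.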

The mark [21] stands for this setting: measured here: cell count channel max response.
[22] abbreviates: measured here: lipid channel max response.

Chain of 3',5'-cyclic-AMP phosphodiesterase 4B (Homo sapiens) (Q07343 whole entry, looked up): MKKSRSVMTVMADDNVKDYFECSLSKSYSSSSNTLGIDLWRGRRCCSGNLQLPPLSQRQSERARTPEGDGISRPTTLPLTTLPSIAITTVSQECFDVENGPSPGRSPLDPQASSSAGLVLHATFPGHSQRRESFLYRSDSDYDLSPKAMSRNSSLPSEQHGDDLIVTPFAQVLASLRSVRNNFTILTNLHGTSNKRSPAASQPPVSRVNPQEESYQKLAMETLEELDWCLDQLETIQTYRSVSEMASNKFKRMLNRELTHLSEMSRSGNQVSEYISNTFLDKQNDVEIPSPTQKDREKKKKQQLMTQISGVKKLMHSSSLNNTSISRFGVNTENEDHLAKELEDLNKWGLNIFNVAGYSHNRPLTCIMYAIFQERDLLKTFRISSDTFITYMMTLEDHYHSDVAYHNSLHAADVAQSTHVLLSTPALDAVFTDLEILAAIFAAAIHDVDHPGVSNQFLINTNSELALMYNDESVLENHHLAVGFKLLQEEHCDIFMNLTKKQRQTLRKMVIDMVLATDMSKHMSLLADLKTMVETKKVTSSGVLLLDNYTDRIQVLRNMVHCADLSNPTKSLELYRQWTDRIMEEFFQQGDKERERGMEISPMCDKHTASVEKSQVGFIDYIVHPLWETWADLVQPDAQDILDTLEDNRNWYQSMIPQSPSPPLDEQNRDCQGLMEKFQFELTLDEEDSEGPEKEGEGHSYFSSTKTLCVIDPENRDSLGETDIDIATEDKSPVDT
Chain of Ubiquitin carboxyl-terminal hydrolase 1 (Homo sapiens) (O94782 whole entry, looked up): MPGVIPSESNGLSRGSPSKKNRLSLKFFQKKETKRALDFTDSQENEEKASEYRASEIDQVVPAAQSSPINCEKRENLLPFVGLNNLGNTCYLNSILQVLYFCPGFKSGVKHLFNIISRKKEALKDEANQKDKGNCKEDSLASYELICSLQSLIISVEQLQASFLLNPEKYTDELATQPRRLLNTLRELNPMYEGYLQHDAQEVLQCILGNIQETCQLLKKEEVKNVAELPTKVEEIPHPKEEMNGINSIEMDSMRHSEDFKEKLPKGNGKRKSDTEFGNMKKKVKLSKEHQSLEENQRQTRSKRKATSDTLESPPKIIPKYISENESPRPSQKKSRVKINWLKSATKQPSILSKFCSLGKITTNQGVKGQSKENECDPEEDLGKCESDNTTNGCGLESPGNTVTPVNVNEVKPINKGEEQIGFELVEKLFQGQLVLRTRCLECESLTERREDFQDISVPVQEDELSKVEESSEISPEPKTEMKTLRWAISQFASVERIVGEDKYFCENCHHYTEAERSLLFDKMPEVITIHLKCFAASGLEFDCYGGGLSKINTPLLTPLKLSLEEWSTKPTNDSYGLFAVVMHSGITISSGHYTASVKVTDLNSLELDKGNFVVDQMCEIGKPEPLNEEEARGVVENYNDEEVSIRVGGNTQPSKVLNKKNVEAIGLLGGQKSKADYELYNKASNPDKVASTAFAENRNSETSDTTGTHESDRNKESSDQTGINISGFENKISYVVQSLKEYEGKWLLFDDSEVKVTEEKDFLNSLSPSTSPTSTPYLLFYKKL
Chain of Glucocorticoid receptor (Homo sapiens) (P04150 whole entry, looked up): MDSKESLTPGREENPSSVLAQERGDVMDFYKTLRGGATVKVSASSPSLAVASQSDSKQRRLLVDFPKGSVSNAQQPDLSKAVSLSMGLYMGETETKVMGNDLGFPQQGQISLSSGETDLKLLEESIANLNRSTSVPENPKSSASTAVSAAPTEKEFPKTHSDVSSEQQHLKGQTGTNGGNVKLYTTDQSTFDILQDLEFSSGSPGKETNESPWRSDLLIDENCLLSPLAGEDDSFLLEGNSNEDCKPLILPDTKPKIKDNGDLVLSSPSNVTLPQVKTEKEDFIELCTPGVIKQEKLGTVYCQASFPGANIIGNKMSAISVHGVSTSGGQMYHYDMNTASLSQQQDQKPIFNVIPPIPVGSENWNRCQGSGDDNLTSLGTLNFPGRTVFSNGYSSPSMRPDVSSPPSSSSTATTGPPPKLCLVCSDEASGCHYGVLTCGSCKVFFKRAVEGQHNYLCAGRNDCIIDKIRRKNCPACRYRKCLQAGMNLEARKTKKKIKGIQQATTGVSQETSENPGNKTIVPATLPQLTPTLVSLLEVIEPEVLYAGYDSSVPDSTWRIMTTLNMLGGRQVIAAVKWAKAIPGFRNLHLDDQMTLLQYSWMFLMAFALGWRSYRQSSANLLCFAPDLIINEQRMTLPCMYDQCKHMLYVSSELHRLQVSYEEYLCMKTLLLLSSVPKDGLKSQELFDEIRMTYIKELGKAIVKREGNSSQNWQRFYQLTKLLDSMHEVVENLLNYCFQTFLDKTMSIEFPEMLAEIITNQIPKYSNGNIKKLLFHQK
Chain of Cytochrome P450 1A2 (Homo sapiens) (P05177 whole entry, looked up): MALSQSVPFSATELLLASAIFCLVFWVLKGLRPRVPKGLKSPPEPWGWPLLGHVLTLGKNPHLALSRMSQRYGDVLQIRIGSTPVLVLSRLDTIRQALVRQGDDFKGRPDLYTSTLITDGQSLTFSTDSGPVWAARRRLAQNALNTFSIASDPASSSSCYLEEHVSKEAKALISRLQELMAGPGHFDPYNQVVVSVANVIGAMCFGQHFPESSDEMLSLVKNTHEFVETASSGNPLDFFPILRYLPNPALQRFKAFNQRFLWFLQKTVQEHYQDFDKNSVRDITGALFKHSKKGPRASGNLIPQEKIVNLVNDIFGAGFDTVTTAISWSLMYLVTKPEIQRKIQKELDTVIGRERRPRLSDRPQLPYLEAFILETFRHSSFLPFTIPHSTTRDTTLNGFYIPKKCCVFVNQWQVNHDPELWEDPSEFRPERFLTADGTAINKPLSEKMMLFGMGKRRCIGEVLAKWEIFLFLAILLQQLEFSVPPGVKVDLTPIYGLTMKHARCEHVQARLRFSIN
Chain of Cytochrome P450 2D6 (Homo sapiens) (P10635 whole entry, looked up): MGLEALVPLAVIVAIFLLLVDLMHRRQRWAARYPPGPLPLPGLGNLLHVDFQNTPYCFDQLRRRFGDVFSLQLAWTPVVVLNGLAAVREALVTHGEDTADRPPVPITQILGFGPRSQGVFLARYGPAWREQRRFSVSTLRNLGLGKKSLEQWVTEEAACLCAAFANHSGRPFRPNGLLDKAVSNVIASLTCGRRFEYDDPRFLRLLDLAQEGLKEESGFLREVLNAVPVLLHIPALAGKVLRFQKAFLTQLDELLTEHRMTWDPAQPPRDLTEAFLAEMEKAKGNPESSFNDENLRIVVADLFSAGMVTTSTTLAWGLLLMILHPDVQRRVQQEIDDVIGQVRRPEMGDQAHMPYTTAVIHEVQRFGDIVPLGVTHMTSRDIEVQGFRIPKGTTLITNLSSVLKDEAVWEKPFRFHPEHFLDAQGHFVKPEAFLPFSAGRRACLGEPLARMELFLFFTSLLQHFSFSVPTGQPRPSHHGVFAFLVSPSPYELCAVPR
Chain of Pyruvate kinase PKM (Homo sapiens) (P14618 whole entry, looked up): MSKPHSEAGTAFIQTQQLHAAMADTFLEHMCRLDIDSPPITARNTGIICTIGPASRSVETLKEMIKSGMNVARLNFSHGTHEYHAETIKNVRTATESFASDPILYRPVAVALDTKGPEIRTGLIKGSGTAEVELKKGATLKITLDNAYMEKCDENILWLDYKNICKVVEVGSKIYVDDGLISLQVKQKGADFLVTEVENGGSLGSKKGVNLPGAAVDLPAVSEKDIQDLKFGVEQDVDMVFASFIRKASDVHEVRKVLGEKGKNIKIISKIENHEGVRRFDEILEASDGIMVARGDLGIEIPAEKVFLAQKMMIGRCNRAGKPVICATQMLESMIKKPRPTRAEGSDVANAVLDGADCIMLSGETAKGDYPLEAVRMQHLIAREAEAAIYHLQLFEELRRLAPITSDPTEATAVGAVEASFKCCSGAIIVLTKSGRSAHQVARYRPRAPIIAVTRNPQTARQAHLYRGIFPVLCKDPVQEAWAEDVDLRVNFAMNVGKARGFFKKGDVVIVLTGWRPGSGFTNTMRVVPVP
Chain of DNA dC->dU-editing enzyme APOBEC-3G (Homo sapiens) (Q9HC16 whole entry, looked up): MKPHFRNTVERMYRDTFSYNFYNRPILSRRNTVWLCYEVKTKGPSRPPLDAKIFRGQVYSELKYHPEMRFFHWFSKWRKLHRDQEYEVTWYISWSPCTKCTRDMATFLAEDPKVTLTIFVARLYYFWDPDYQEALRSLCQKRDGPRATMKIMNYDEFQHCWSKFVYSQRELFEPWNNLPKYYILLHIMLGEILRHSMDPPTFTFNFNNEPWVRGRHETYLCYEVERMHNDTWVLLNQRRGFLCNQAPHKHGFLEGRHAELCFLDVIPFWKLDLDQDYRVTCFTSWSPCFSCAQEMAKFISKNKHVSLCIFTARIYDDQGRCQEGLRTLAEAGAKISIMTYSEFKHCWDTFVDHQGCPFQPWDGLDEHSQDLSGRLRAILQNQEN
Chain of Cytochrome P450 3A4 (Homo sapiens) (P08684 whole entry, looked up): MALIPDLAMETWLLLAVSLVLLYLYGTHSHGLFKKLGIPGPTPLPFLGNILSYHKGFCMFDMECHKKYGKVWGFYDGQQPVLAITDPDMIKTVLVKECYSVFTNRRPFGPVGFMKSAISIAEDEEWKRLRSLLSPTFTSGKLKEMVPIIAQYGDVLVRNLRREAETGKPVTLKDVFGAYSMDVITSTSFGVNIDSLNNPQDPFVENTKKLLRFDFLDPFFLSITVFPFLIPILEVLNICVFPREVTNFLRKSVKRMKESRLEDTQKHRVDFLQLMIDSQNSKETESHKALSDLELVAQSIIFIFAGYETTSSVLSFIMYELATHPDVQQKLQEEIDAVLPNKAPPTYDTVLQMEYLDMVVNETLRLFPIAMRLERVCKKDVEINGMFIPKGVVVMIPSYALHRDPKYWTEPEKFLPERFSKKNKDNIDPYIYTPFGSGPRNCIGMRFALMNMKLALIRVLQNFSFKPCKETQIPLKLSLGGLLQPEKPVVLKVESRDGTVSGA

As for `C=C[C@H](N)CCC(=O)O`, the activity change, negative = inhibition in [1] (at 17.2 µM (top of the series)) is -1.55% (inactive); in experiment [1] (at 38 µM (top of the series)), 6.29% (inactive); in experiment [2] (at 17.2 µM (top of the series)) it was -1.05% (inactive); in experiment [2] (at 38 µM (top of the series)) it was 2.77% (inactive); in [14] (at 25.7 µM (top of the series)), -2.99% (inactive); in [14] (at 57.5 µM (top of the series)), -0.953% (inactive). Besides, the activity, negative = inhibition in [3] (at 17.2 µM (top of the series)) is -1.55% (inactive); in experiment [3] (at 38 µM (top of the series)), -14.6% (inactive). For the same compound, the Potency was > 46 µM (inactive) and > 20.6 µM (inactive) in experiment [4]; > 46 µM (inactive) and > 20.6 µM (inactive) in experiment [5]. Also, the Potency entry in experiment [6], in experiment [7], in experiment [8], in experiment [9], in experiment [10] and in [11] was “inactive” throughout. Also, the Potency entry in experiment [15], in [16], in [17] and in experiment [18] was “inactive” each time. Besides, the result in experiment [12] and in experiment [13] was inactive. The max response in experiment [14] (setting [21]) was 3.82% and -3.83%; in experiment [14] (setting [22]), 1.97% and -5.49%.

As to `CC(C)[C@H](O)CC[C@@H](C)C1CC[C@H]2C3CC=C4C[C@@H](O)CC[C@]4(C)C3CC[C@]12C` (stereo partly drawn), the Potency entry in experiment [17] and in experiment [18] was “inactive” each time.

On to `C[C@H](N=C(NC#N)Nc1ccncc1)C(C)(C)C`, for which the activity change, negative = inhibition is -27.9% (inactive) in experiment [1] (at 38 µM (top of the series)), 5.32% (inactive) in [2] (at 17.2 µM (top of the series)), 6.54% (inactive) in [2] (at 38 µM (top of the series)) and -0.699% (inactive) in [14] (at 25.7 µM (top of the series)). The Potency is 15.8 µM (active) and inactive in experiment [19]; > 46 µM (inactive) and > 20.6 µM (inactive) in [4]; > 46 µM (inactive) and > 20.6 µM (inactive) in experiment [5]. Also, the results for the activity, negative = inhibition in experiment [3] (at 17.2 µM (top of the series)) and in [3] (at 38 µM (top of the series)) were -8.19% (inactive) and -12.4% (inactive), respectively. The Potency entry in experiment [6], in [7], in experiment [20], in [9], in experiment [10] and in experiment [15] was “inactive” in each case. Moreover, the Potency result in experiment [16], in experiment [17] and in experiment [18] was “inactive” throughout. Moreover, the outcome in experiment [12] and in experiment [13] was inactive. In addition, the max response is 1.19% in [14] (setting [21]) and -1.85% in [14] (setting [22]).
